This note sets out measurements from PubChem BioAssay (Tox21).

SMILES strings stand for the structures. Records with an inconclusive call do not appear. Entries that show only a call come without a potency. Active and inactive are the calls of the source. Unless noted, the call rests on the fitted dose curve; in most records, active means well fitted cell-killing curve with a large enough effect in the repeat runs (not every such curve was filed as active); inconclusive means weak or mixed curves, or effect the other way; inactive means no such curve, though single readings can be large or run the other way.

For the first experiment, the target named is Bile acid receptor (Homo sapiens) (UniProt Q96RI1). The experiment in a line: qHTS assay to identify small molecule antagonists of the farnesoid-X-receptor (FXR) signaling pathway (AID 743217; active means well fitted inhibition curve with a large enough effect in the signal ratio in the repeat runs, not every such curve was filed as active; the % refers to the signal ratio). Conditions: HEK293T FXR-UAS-bla, beta-lactamase ratio, CDCA-stimulated, 16 h; series mostly up to 62.6 µM. Summed up: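 GeneBLAzer FXR-UAS-bla HEK 293T, CDCA-stimulated (50 uM final). Compound treatment 16 h, 37 °C. Detection: beta-lactamase cleavage of B/G FRET substrate, fluorescence.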
Chain of Bile acid receptor (Homo sapiens) (Q96RI1 whole entry, looked up): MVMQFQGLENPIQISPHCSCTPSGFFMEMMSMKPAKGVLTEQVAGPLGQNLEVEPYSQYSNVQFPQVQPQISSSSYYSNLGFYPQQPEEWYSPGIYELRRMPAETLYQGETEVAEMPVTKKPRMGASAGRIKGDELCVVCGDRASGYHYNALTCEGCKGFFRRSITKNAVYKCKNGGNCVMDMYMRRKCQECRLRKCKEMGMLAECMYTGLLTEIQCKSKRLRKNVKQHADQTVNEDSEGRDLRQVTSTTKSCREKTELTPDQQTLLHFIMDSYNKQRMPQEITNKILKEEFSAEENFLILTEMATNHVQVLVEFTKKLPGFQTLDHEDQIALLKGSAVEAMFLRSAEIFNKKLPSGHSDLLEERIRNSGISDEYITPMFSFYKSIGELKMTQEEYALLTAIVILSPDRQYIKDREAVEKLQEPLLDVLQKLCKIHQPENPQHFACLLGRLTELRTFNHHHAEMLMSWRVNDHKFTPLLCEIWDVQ
(qHTS replaces the single test concentration by a dilution series.)
As to `CC1=C(C)C(=O)C(CCCCC#CCCCC#CCO)=C(C)C1=O`, the result was inactive.
As for `Nc1cccc2c(=O)[nH][nH]c(=O)c12`, the outcome was inactive.
As to `C[C@H](CN1CCCC1)C(=O)c1ccc(C(F)(F)F)cc1`, the outcome was inactive.
Turning to `CCCCCCCCCCCCSCCOCCO`, the result was inactive.
Still for that read-out and setting: to `COc1ccc(C(=O)Nc2ccccc2)cc1[N+](=O)[O-]` belongs “inactive”; to `O=C(O)c1cccnc1Nc1cccc(C(F)(F)F)c1`, “inactive”.
The same measure, in the same setting: as for `O=C(O)c1cc(C(=O)O)c(C(=O)O)cc1C(=O)O`, the entry is “inactive”.
As for `Oc1ccc(CCNCCCCCCNCCc2ccccc2)cc1O`, the outcome was inactive.
`CC(C)(Cc1c[nH]c2ccccc12)NCC(O)COc1ccccc1C#N` (stereo unspecified): the result was inactive.
As to `COc1ccc(/C=C/c2cc(OC)cc(=O)o2)cc1`, the outcome was inactive.

System in the next experiment: not listed separately
In words: qHTS assay to identify small molecule agonists of the farnesoid-X-receptor (FXR) signaling pathway - cell viability counter screen (AID 743218; active means well fitted cell-killing curve with a large enough effect in the repeat runs; further: nearly all actives have a fitted effect of over 45% in size; further: potency means the concentration at half of the fitted maximal effect). Conditions: FXR-bla HEK293T viability, CellTiter-Glo luminescence, 16 h; series mostly up to 62.6 µM. In outline:
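Parallel cytotoxicity test: compound-treated (16 h, 37 C) HEK 293T FXR-bla reporter cells were lysed with CellTiter-Glo and luminescence recorded.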
On to `C[C@H](N)C(=O)N[C@@H](C)C(=O)NC1[C@H]2CN(c3nc4c(cc3F)c(=O)c(C(=O)O)cn4-c3ccc(F)cc3F)C[C@@H]12` (stereo partly specified), for which the Potency result is “inactive”.
Same read-out and setting: to `CC1=C(C)C(=O)C(CCCCC#CCCCC#CCO)=C(C)C1=O` belongs “inactive”; to `Nc1cccc2c(=O)[nH][nH]c(=O)c12`, “inactive”.
The same measure, in the same setting: to `C[C@H](CN1CCCC1)C(=O)c1ccc(C(F)(F)F)cc1` belongs “inactive”.
`CC1=CC(=C(c2ccc(N)cc2)c2ccc(N)cc2)C=CC1=N`: the viability change, negative = cytotoxic is -22.2% [at 5.95 µM] (inactive).
Turning to `CCCCCCCCCCCCSCCOCCO`, the Potency entry was “inactive”.
As to `NCCOCCOCCN`, the Potency was 6.92 µM (active).
With `C=C[Si](OCC)(OCC)OCC`, the Potency entry is “inactive”.
Regarding `COc1ccc(C(=O)Nc2ccccc2)cc1[N+](=O)[O-]`, the Potency entry was “inactive”.
Consider `O=C(O)c1cccnc1Nc1cccc(C(F)(F)F)c1`, for which the Potency result is “inactive”.
Still for that read-out and setting: to `O=C(O)c1cccc(C(=O)O)c1C(=O)O` belongs “inactive”.
Still for that read-out and setting: to `SCCOCCOCCS` belongs “inactive”.
The same measure, in the same setting: to `Clc1nc2ccccc2nc1Cl` belongs “inactive”; to `Oc1ccc(CCNCCCCCCNCCc2ccccc2)cc1O`, “inactive”.
Consider `c1ccc(CN(Cc2ccccc2)Cc2ccccc2)cc1`, for which the Potency entry is “inactive”.
In the case of `C=C[Si]1(C)O[Si](C)(C=C)O[Si](C)(C=C)O[Si](C)(C=C)O1` (stereo unspecified), the Potency result is “inactive”.
Still for that read-out and setting: to `Cc1ccc(NC(=O)c2ccc(CN3CCN(C)CC3)cc2)cc1Nc1nccc(-c2cccnc2)n1` belongs “inactive”; to `CCCC1CCCC(=O)O1` (stereo unspecified), “inactive”; to `S=c1[nH][nH]c(=S)s1`, “inactive”.
Same read-out and setting: to `Cc1c(N=C=O)cccc1N=C=O` belongs “inactive”; to `CCCCCCC/C=C/C=O`, “inactive”; to `C[C@]12CCC(=O)C=C1[C@@H]1C[C@@H]1[C@H]1[C@@H]3[C@@H]4C[C@@H]4[C@@]4(CCC(=O)O4)[C@@]3(C)CC[C@@H]12`, “inactive”.
The same measure, in the same setting: as for `O=C(N[C@@H](Cc1ccccc1)[C@@H](O)C(=O)N1C[C@@H](O)[C@@H](O)C1)c1cc2cc(Cl)ccc2[nH]1`, the entry is “inactive”.
On to `Cc1nc2sccn2c(=O)c1CCN1CCC(=C(c2ccc(F)cc2)c2ccc(F)cc2)CC1`, for which the Potency is 26.6 µM (active).
For `O=Cc1ccc(Cl)c([N+](=O)[O-])c1`, the Potency result is “inactive”.

The next experiment concerns the target Bile acid receptor (Homo sapiens) (UniProt Q96RI1). The experiment in a line: qHTS assay to identify small molecule agonists of the farnesoid-X-receptor (FXR) signaling pathway (AID 743220; active means well fitted activation curve with a large enough effect in the signal ratio in the repeat runs, not every such curve was filed as active; the % refers to the signal ratio). Conditions: HEK293T FXR-UAS-bla, beta-lactamase FRET ratio, 16 h; series mostly up to 62.6 µM. In outline:
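Beta-lactamase reporter under UAS control in GeneBLAzer FXR HEK 293T cells (5000/well) measured with LiveBLAzer FRET substrate after 2 h at room temperature. Compound exposure lasted 16 h at 37C.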
Take `C[C@H](CN1CCCC1)C(=O)c1ccc(C(F)(F)F)cc1`: the result was inactive.
The same measure, in the same setting: to `CCCCCCCCCCCCSCCOCCO` belongs “inactive”; to `COc1ccc(C(=O)Nc2ccccc2)cc1[N+](=O)[O-]`, “inactive”; to `CC(C)(Cc1c[nH]c2ccccc12)NCC(O)COc1ccccc1C#N` (stereo unspecified), “inactive”.

System in a further experiment: not listed separately
The experiment in a line: qHTS assay to identify small molecule antagonists of the farnesoid-X-receptor (FXR) signaling pathway - cell viability counter screen (AID 743221). Further: nearly all actives have a fitted effect of over 50% in size. Further: potency means the concentration at half of the fitted maximal effect. The note with it: FXR-bla HEK293T viability, CellTiter-Glo luminescence, 16 h; series mostly up to 62.6 µM. Summed up: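 GeneBLAzer FXR-UAS-bla HEK 293T cells, compound plus chenodeoxycholic acid (50 uM final), 16 h at 37 C. CellTiter-Glo added to the same wells after the beta-lactamase read; luminescence read after 30 min at room temperature as viability.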
In the case of `CC1=C(C)C(=O)C(CCCCC#CCCCC#CCO)=C(C)C1=O`, the Potency entry is “inactive”.
As to `Nc1cccc2c(=O)[nH][nH]c(=O)c12`, the Potency entry is “inactive”.
Still for that read-out and setting: as for `C[C@H](CN1CCCC1)C(=O)c1ccc(C(F)(F)F)cc1`, the entry is “inactive”.
As to `CC1=CC(=C(c2ccc(N)cc2)c2ccc(N)cc2)C=CC1=N`, the activity change, negative = cytotoxicity was -5.62% [at 5.95 µM] (inactive).
As to `NCCOCCOCCN`, the Potency is 19.5 µM (active).
As for `CC(C)C[C@H](NC(=O)[C@H](Cc1ccccc1)NC(=O)c1cnccn1)B(O)O`, the Potency is 0.298 µM (active).
Take `COc1ccc(C(=O)Nc2ccccc2)cc1[N+](=O)[O-]`: the Potency result is “inactive”.
Consider `O=C(O)c1cc(C(=O)O)c(C(=O)O)cc1C(=O)O`, for which the Potency entry is “inactive”.
On the same count and under the same terms, to `Oc1ccc(CCNCCCCCCNCCc2ccccc2)cc1O` belongs “inactive”; to `c1ccc(CN(Cc2ccccc2)Cc2ccccc2)cc1`, “inactive”.
Same read-out and setting: to `CCN(CCCCOC(=O)c1ccc(OC)c(OC)c1)C(C)Cc1ccc(OC)cc1` (stereo unspecified) belongs “inactive”.
Regarding `C=C[Si]1(C)O[Si](C)(C=C)O[Si](C)(C=C)O[Si](C)(C=C)O1` (stereo unspecified), the Potency entry is “inactive”.
As for `Cc1ccc(NC(=O)c2ccc(CN3CCN(C)CC3)cc2)cc1Nc1nccc(-c2cccnc2)n1`, the Potency result was “inactive”.
`CC(O)C(C)O` (stereo unspecified): the Potency result was “inactive”.
`CCCC1CCCC(=O)O1` (stereo unspecified): the Potency entry was “inactive”.
As to `S=c1[nH][nH]c(=S)s1`, the Potency result was “inactive”.
On the same count and under the same terms, to `CCCN(C1CCN(C(=O)C2CCNCC2)CC1)[C@@H]1CCc2ccc(OC)cc2C1` belongs “inactive”; to `CCCCCCC/C=C/C=O`, “inactive”.
`CC(=O)Nc1ccn(C2COC(COC(=O)c3ccccc3)O2)c(=O)n1` (stereo unspecified): the Potency entry is “inactive”.
Take `C[C@]12CCC(=O)C=C1[C@@H]1C[C@@H]1[C@H]1[C@@H]3[C@@H]4C[C@@H]4[C@@]4(CCC(=O)O4)[C@@]3(C)CC[C@@H]12`: the Potency entry was “inactive”.
As for `O=c1c2ccccc2oc2ccccc12`, the Potency entry was “inactive”.
On to `CC(=O)Oc1cccc2c1C(=O)c1c(OC(C)=O)cc(C(=O)O)cc1C2=O`, for which the Potency entry is “inactive”.
Regarding `COc1ccc(/C=C/c2cc(OC)cc(=O)o2)cc1`, the Potency entry is “inactive”.
As for `O=C(N[C@@H](Cc1ccccc1)[C@@H](O)C(=O)N1C[C@@H](O)[C@@H](O)C1)c1cc2cc(Cl)ccc2[nH]1`, the Potency entry is “inactive”.
Same read-out and setting: as for `Cc1nc2sccn2c(=O)c1CCN1CCC(=C(c2ccc(F)cc2)c2ccc(F)cc2)CC1`, the entry is “inactive”; as for `CO[C@@H]1[C@@H](O[C@@H]2O[C@H](C)[C@@H](O[C@H]3C[C@@](C)(O)[C@@H](O)[C@H](C)O3)[C@H](N(C)C)[C@H]2O)[C@@H](CC=O)C[C@@H](C)[C@@H](O[C@@H]2CC[C@H](N(C)C)[C@@H](C)O2)/C=C/C=C/C[C@@H](C)OC(=O)C[C@H]1OC(C)=O`, “inactive”.
Same read-out and setting: as for `O=Cc1ccc(Cl)c([N+](=O)[O-])c1`, the entry is “inactive”.
